Measurements from PubChem BioAssay AID1159580 (chemical genetic matrix, 2015).
Where “and” joins values, the source holds several entries; their conditions need not be identical. Equal values may be shown once. The campaign covered roughly 5,500 compounds. About 2,000 (36%) were called active. About 18% were inconclusive and are not listed. Rule as the data show it: active = normalized growth mostly below about 0.91 (no sharp cut-off); inconclusive = no clear call, values can overlap the other calls; inactive = mostly above about 0.92. The list shows a part of the results.

Assay: chemical genetic growth profiling, strain panel (AID 1159580);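 also: tested at 20 µM; growth read once vehicle control cultures reached saturation at 30 °C; 1 = growth at the plate median or of vehicle wells; lower values mean less growth of the strain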
Settings: S. cerevisiae deletion strains, growth OD

Measured: normalized growth

C[C@H](N)[C@H](O)c1ccc(O)c(O)c1
inactive: locus YAL013W, strain DEP1, stronger effect = lower value 1 | locus YAL021C, strain ccr4, stronger effect = lower value 1.01 | locus YAL026C, strain drs2, stronger effect = lower value 1.01 | locus YAL030W, strain snc1, stronger effect = lower value 1 | locus YBL061C, strain skt5, stronger effect = lower value 1.01 | locus YBR009C, strain hhf1, stronger effect = lower value 0.997 | locus YBR021W, strain FUR4, stronger effect = lower value 0.991 | locus YBR023C, strain chs3, stronger effect = lower value 0.999 | locus YBR171W, strain sec66, stronger effect = lower value 0.991 | locus YBR229C, strain ROT2, stronger effect = lower value 0.991 | locus YBR231C, strain swc5, stronger effect = lower value 0.982 | locus YBR279W, strain paf1, stronger effect = lower value 1.02 | locus YCL011C, strain gbp2, stronger effect = lower value 1.01 | locus YCL016C, strain dcc1, stronger effect = lower value 0.987 | locus YCL029C, strain bik1, stronger effect = lower value 0.993 | locus YCL061C, strain MRC1, stronger effect = lower value 1 | locus YCL069W, strain vba3, stronger effect = lower value 1.01 | locus YCR088W, strain abp1, stronger effect = lower value 1 | locus YDL005C, strain med2, stronger effect = lower value 0.996 | locus YDL035C, strain GPR1, stronger effect = lower value 1 | locus YDL040C, strain nat1, stronger effect = lower value 1 | locus YDL074C, strain BRE1, stronger effect = lower value 0.983 | locus YDL101C, strain DUN1, stronger effect = lower value 0.992 | locus YDL185W, strain tfp1, stronger effect = lower value 0.982 | locus YDL192W, strain arf1, stronger effect = lower value 0.979 | locus YDR001C, strain nth1, stronger effect = lower value 1.01 | locus YDR069C, strain doa4, stronger effect = lower value 1.01 | locus YDR101C, strain arx1, stronger effect = lower value 1.01 | locus YDR137W, strain rgp1, stronger effect = lower value 1 | locus YDR159W, strain sac3, stronger effect = lower value 1.01 | locus YDR162C, strain NBP2, stronger effect = lower value 0.999 | locus YDR195W, strain ref2 0.991 | locus YDR297W, strain sur2, stronger effect = lower value 1.01 | locus YDR318W, strain mcm21, stronger effect = lower value 0.98 | locus YDR334W, strain swr1, stronger effect = lower value 0.997 | locus YDR335W, strain msn5, stronger effect = lower value 1.01 | locus YDR388W, stronger effect = lower value 0.992 | locus YDR392W, strain spt3, stronger effect = lower value 0.926 | locus YDR502C, strain sam2, stronger effect = lower value 0.99 | locus YEL003W, strain gim4, stronger effect = lower value 1.01 | locus YEL037C, strain rad23, stronger effect = lower value 1 | locus YEL061C, strain CIN8 (second series), stronger effect = lower value 1.01 | locus YEL061C, strain CIN8, stronger effect = lower value 1 | locus YER015W, strain faa2, stronger effect = lower value 1 | locus YER016W, strain bim1, stronger effect = lower value 1.01 | locus YER110C, stronger effect = lower value 0.97 | locus YER111C, strain swi4, stronger effect = lower value 1 | locus YER155C, strain BEM2 (second series), stronger effect = lower value 0.994 | locus YER155C, strain BEM2, stronger effect = lower value 0.999 | locus YER167W, strain BCK2, stronger effect = lower value 1.02 | locus YFR010W, strain ubp6, stronger effect = lower value 1 | locus YGL078C, strain dbp3, stronger effect = lower value 0.962 | locus YGL086W, strain mad1, stronger effect = lower value 0.996 | locus YGL167C, strain pmr1, stronger effect = lower value 0.995 | locus YGL173C, strain kem1, stronger effect = lower value 1.01 | locus YGL227W, strain vid30, stronger effect = lower value 0.992 | locus YGL240W, strain doc1, stronger effect = lower value 1.01 | locus YGL248W, strain PDE1, stronger effect = lower value 0.988 | locus YGL253W, strain hxk2, stronger effect = lower value 1.02 | locus YGR135W, strain pre9, stronger effect = lower value 0.948 | locus YGR252W, strain gcn5, stronger effect = lower value 0.91 | locus YHR013C, strain ard1, stronger effect = lower value 1.01 | locus YHR027C, strain rpn1, stronger effect = lower value 0.996 | locus YHR030C, strain SLT2, stronger effect = lower value 1.01 and 1 | locus YHR079C, strain IRE1 (second series), stronger effect = lower value 0.993 | locus YHR079C, strain IRE1, stronger effect = lower value 1 | locus YHR094C, strain hxt1, stronger effect = lower value 0.991 | locus YHR129C, strain ARP1, stronger effect = lower value 0.996 | locus YHR142W, strain chs7, stronger effect = lower value 0.993 | locus YHR200W, strain rpn10, stronger effect = lower value 0.985 | locus YIL066C, strain RNR3, stronger effect = lower value 0.998 | locus YIL073C, strain SPO22, stronger effect = lower value 1.01 | locus YIL125W, strain kgd1, stronger effect = lower value 0.975 | locus YIR030C, strain dcg1, stronger effect = lower value 0.988 | locus YJL092W, strain hpr5, stronger effect = lower value 1 | locus YJL095W, strain BCK1 (second series), stronger effect = lower value 1.01 | locus YJL095W, strain BCK1, stronger effect = lower value 0.978 and 1.02 | locus YJL115W, strain asf1, stronger effect = lower value 1.01 | locus YJL129C, strain trk1, stronger effect = lower value 0.986 | locus YJL134W, strain LCB3, stronger effect = lower value 1 | locus YJL154C, strain vps35, stronger effect = lower value 1.01 | locus YJL164C, strain tpk1, stronger effect = lower value 1.01 | locus YJL166W, strain qcr8, stronger effect = lower value 0.992 | locus YJL168C, strain set2, stronger effect = lower value 0.978 | locus YJL187C, strain SWE1 (second series), stronger effect = lower value 0.985 | locus YJL187C, strain SWE1, stronger effect = lower value 0.998 | locus YJR043C, strain POL32, stronger effect = lower value 1.01
